The text below walks through data of PubChem BioAssay (NCI).

The nature of experiment [1]: NCI Yeast Anticancer Drug Screen. Data for the rad50 strain (AID 155).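 Note: 0% = growth of vehicle-only cultures of the same strain.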 The note with it: S. cerevisiae rad50 strain growth inhibition, stronger effect = higher value. The essentials:
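Vehicle-treated cultures provide the reference for the growth inhibition reported for compound-exposed, repair-deficient yeast.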

The nature of experiment [2]: NCI Yeast Anticancer Drug Screen. Data for the mec2-1 strain (AID 157). As to conditions: S. cerevisiae mec2-1 strain, stronger effect = higher value. A digest of the protocol:
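Vehicle-treated cultures served as reference for growth inhibition of compound-exposed mec2-1 yeast.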

The nature of experiment [3]: NCI Yeast Anticancer Drug Screen. Data for the sgs1 mgt1 strain (AID 161).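 Note: 0% = growth of cultures given vehicle only.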 The note with it: S. cerevisiae sgs1 mgt1 strain, stronger effect = higher value. A digest of the protocol: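 Genetically altered yeast, compound exposure, growth inhibition relative to vehicle.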
Experiment [4] in a line: NCI Yeast Anticancer Drug Screen. Data for the cln2 rad14 strain (AID 165).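 Note: 0% = growth equal to vehicle treated cultures.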 The note with it: S. cerevisiae cln2 rad14 strain, stronger effect = higher value. The essentials:
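Each compound was tested on cln2 rad14 yeast. Inhibition of growth was calculated against vehicle-exposed controls.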

Experiment [5] in a line: NCI Yeast Anticancer Drug Screen. Data for the bub3 strain (AID 167). As to conditions: S. cerevisiae bub3 mutant strain, stronger effect = higher value. The essentials:
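Mutant yeast screening strain plus compound; vehicle-treated cultures serve as the 0% inhibition reference.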

The nature of experiment [6]: NCI Yeast Anticancer Drug Screen. Data for the mlh1 rad18 strain (AID 175). As to conditions: S. cerevisiae mlh1 rad18 strain growth inhibition, stronger effect = higher value. A digest of the protocol:
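Vehicle-treated cultures served as the reference for growth inhibition in a yeast strain carrying DNA damage repair alterations exposed to each compound.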

Where [7] appears, read: at 5.0 µM (retest, dose inferred, filed as 0.5).
Where [8] appears, read: at 50.0 µM (retest, dose inferred, filed as 5.0).

About 79,000 compounds went through this panel and 15% of them were active in at least one assay; those are over-represented in the sample as a whole. Unmarked numbers belong to inactive results. Activity calls are given as the source filed them. Cut-off read from the data, not from the text of the source: active = growth inhibition above about 70%; inactive = the rest.

Consider `O=C(O)CCCCCCCCC(=O)CCl`, for which the growth inhibition in experiment [1] (setting [7]) is 9%; in experiment [1] (setting [8]), 97% (active); in experiment [1] (at 50.0 µM) it was 98.8% (active); in experiment [2] (setting [7]) it was 23%; in experiment [2] (setting [8]) it was 99% (active); in experiment [2] (at 50.0 µM), 99.5% (active). Moreover, the growth inhibition was 29% in experiment [3] (setting [7]); 98% (active) in experiment [3] (setting [8]); 99% (active) in experiment [3] (at 50.0 µM); 14% in experiment [4] (setting [7]); 98% (active) in experiment [4] (setting [8]); 97.5% (active) in experiment [4] (at 50.0 µM). For the same compound, the growth inhibition in experiment [5] (setting [7]) was 48%; in experiment [5] (setting [8]) it was 98% (active); in experiment [5] (at 50.0 µM), 99.5% (active); in experiment [6] (setting [7]) it was 38%; in experiment [6] (setting [8]), 98% (active); in experiment [6] (at 50.0 µM), 99.2% (active).
As to `C/C(=N\NC(=S)N(C)C)c1cccnn1`, the growth inhibition was 95% (active) in experiment [1] (setting [7]); 99% (active) in experiment [1] (setting [8]); 84.8% (active) in experiment [1] (at 50.0 µM); 91% (active) in experiment [2] (setting [7]); 99% (active) in experiment [2] (setting [8]); 91.4% (active) in experiment [2] (at 50.0 µM). For the same compound, the growth inhibition was 92% (active) in experiment [3] (setting [7]); 98% (active) in experiment [3] (setting [8]); 87.3% (active) in experiment [3] (at 50.0 µM); 94% (active) in experiment [4] (setting [7]); 95% (active) in experiment [4] (setting [8]); 86.8% (active) in experiment [4] (at 50.0 µM). Besides, the growth inhibition in experiment [5] (setting [7]) is 95% (active); in experiment [5] (setting [8]) it was 99% (active); in experiment [5] (at 50.0 µM), 89.5% (active); in experiment [6] (setting [7]), 96% (active); in experiment [6] (setting [8]), 99% (active); in experiment [6] (at 50.0 µM), 83.2% (active).
In the case of `N#COc1ccc(Oc2ccc(OC#N)cc2)cc1`, the growth inhibition in experiment [1] (setting [7]) was -4%; in experiment [1] (setting [8]) it was -3%; in experiment [1] (at 50.0 µM) it was -12.9%; in experiment [2] (setting [7]) it was -30%; in experiment [2] (setting [8]), 14%; in experiment [2] (at 50.0 µM), -22.8%. The growth inhibition in experiment [3] (setting [7]) was 26%; in experiment [3] (setting [8]) it was -3%; in experiment [3] (at 50.0 µM), 90.2% (active); in experiment [4] (setting [7]), -2%; in experiment [4] (setting [8]) it was 29%; in experiment [4] (at 50.0 µM), 25.8%. The growth inhibition in experiment [5] (setting [7]) is -5%; in experiment [5] (setting [8]) it was 46%; in experiment [5] (at 50.0 µM), 40%; in experiment [6] (setting [7]), -12%; in experiment [6] (setting [8]), -15%; in experiment [6] (at 50.0 µM) it was 25.3%.
Consider `COC(=O)C1CCN(Cc2ccccc2)CC1=O` (stereo not given), for which the growth inhibition in experiment [1] (setting [7]) is 38%; in experiment [1] (setting [8]), 57%; in experiment [1] (at 50.0 µM), 89.3% (active); in experiment [2] (setting [7]) it was 48%; in experiment [2] (setting [8]) it was 51%; in experiment [2] (at 50.0 µM), 92.1% (active). For the same compound, the growth inhibition in experiment [3] (setting [7]) was 77% (active); in experiment [3] (setting [8]), 100% (active); in experiment [3] (at 50.0 µM) it was 93.2% (active); in experiment [4] (setting [7]), 83% (active); in experiment [4] (setting [8]), 100% (active); in experiment [4] (at 50.0 µM) it was 90% (active). The growth inhibition in experiment [5] (setting [7]) was 81% (active); in experiment [5] (setting [8]), 98% (active); in experiment [5] (at 50.0 µM), 90% (active); in experiment [6] (setting [7]) it was 37%; in experiment [6] (setting [8]), 47%; in experiment [6] (at 50.0 µM), 89.9% (active).
Take `O=S(=O)(c1ccccc1)C1CN=NC1c1ccccc1` (stereo not given): the growth inhibition in experiment [1] (setting [7]) is 4%; in experiment [1] (setting [8]) it was 79% (active); in experiment [1] (at 50.0 µM) it was 84.2% (active); in experiment [2] (setting [7]), -16%; in experiment [2] (setting [8]) it was 97% (active); in experiment [2] (at 50.0 µM), 97.7% (active). The growth inhibition was -7% in experiment [3] (setting [7]); 98% (active) in experiment [3] (setting [8]); 73.6% (active) in experiment [3] (at 50.0 µM); -2% in experiment [4] (setting [7]); 69% in experiment [4] (setting [8]); 93.5% (active) in experiment [4] (at 50.0 µM). The growth inhibition was 6% in experiment [5] (setting [7]); 98% (active) in experiment [5] (setting [8]); 87.8% (active) in experiment [5] (at 50.0 µM); 30% in experiment [6] (setting [7]); 97% (active) in experiment [6] (setting [8]); 97% (active) in experiment [6] (at 50.0 µM).
Regarding `CC1=CCC[C@@H]2C1(C)CCC(C)[C@@]2(C)CC1=CC(=O)C=CC1=O` (stereo not given in full), the growth inhibition in experiment [1] (setting [7]) is 18%; in experiment [1] (setting [8]), 95% (active); in experiment [1] (at 50.0 µM), 86.1% (active); in experiment [2] (setting [7]) it was 27%; in experiment [2] (setting [8]), 96% (active); in experiment [2] (at 50.0 µM), 89.2% (active). Also, the growth inhibition was 52% in experiment [3] (setting [7]); 95% (active) in experiment [3] (setting [8]); 88.8% (active) in experiment [3] (at 50.0 µM); -12% in experiment [4] (setting [7]); 92% (active) in experiment [4] (setting [8]); 85.5% (active) in experiment [4] (at 50.0 µM). The growth inhibition was 14% in experiment [5] (setting [7]); 93% (active) in experiment [5] (setting [8]); 86.8% (active) in experiment [5] (at 50.0 µM); 40% in experiment [6] (setting [7]); 92% (active) in experiment [6] (setting [8]); 87% (active) in experiment [6] (at 50.0 µM).
With `Nc1ccc2c(c1)NCCN2`, the growth inhibition is 42% in experiment [1] (setting [7]); 76% (active) in experiment [1] (setting [8]); 84% (active) in experiment [1] (at 50.0 µM); 5% in experiment [2] (setting [7]); 17% in experiment [2] (setting [8]); 32.1% in experiment [2] (at 50.0 µM). Moreover, the growth inhibition in experiment [3] (setting [7]) was 4%; in experiment [3] (setting [8]), 20%; in experiment [3] (at 50.0 µM), 23.5%; in experiment [4] (setting [7]), 3%; in experiment [4] (setting [8]), 6%; in experiment [4] (at 50.0 µM) it was 21.4%. Besides, the growth inhibition was 1% in experiment [5] (setting [7]); 18% in experiment [5] (setting [8]); 18.2% in experiment [5] (at 50.0 µM); 7% in experiment [6] (setting [7]); 31% in experiment [6] (setting [8]); 53.4% in experiment [6] (at 50.0 µM).
Turning to `N#CSCN1C(=O)C2CC=CCC2C1=O` (stereo not given), the growth inhibition in experiment [1] (setting [7]) is 14%; in experiment [1] (setting [8]), 93% (active); in experiment [1] (at 50.0 µM), 93% (active); in experiment [2] (setting [7]), 2%; in experiment [2] (setting [8]), 95% (active); in experiment [2] (at 50.0 µM), 97.1% (active). In addition, the growth inhibition is 8% in experiment [3] (setting [7]); 94% (active) in experiment [3] (setting [8]); 49.5% in experiment [3] (at 50.0 µM); 9% in experiment [4] (setting [7]); 94% (active) in experiment [4] (setting [8]); 49.5% in experiment [4] (at 50.0 µM). In addition, the growth inhibition in experiment [5] (setting [7]) is 6%; in experiment [5] (setting [8]) it was 95% (active); in experiment [5] (at 50.0 µM), 95.5% (active); in experiment [6] (setting [7]) it was 11%; in experiment [6] (setting [8]) it was 96% (active); in experiment [6] (at 50.0 µM), 50.4%.
On to `Cc1ccc(S(=O)(=O)Nc2ccccc2SSc2ccccc2NS(=O)(=O)c2ccc(C)cc2)cc1`, for which the growth inhibition in experiment [1] (setting [7]) is 46%; in experiment [1] (setting [8]), 69%; in experiment [1] (at 50.0 µM), 57.5%; in experiment [2] (setting [7]), 38%; in experiment [2] (setting [8]), 81% (active); in experiment [2] (at 50.0 µM), 63.8%. For the same compound, the growth inhibition is 59% in experiment [3] (setting [7]); 76% (active) in experiment [3] (setting [8]); 60.6% in experiment [3] (at 50.0 µM); 44% in experiment [4] (setting [7]); 82% (active) in experiment [4] (setting [8]); 68.9% in experiment [4] (at 50.0 µM). Further, the growth inhibition in experiment [5] (setting [7]) is 53%; in experiment [5] (setting [8]) it was 74% (active); in experiment [5] (at 50.0 µM), 60.4%; in experiment [6] (setting [7]), 63%; in experiment [6] (setting [8]), 77% (active); in experiment [6] (at 50.0 µM), 60.5%.
For `CCOC(=O)/C=C(\C)c1ccc([N+](=O)[O-])cc1`, the growth inhibition in experiment [1] (setting [7]) is -158%; in experiment [1] (setting [8]), -127%; in experiment [1] (at 50.0 µM), 36.1%; in experiment [2] (setting [7]), -49%; in experiment [2] (setting [8]) it was -51%; in experiment [2] (at 50.0 µM), -17.3%. For the same compound, the growth inhibition in experiment [3] (setting [7]) was -65%; in experiment [3] (setting [8]), -57%; in experiment [3] (at 50.0 µM), -17.9%; in experiment [4] (setting [7]), -63%; in experiment [4] (setting [8]), -69%; in experiment [4] (at 50.0 µM), -94.7%. For the same compound, the growth inhibition in experiment [5] (setting [7]) was -63%; in experiment [5] (setting [8]), -54%; in experiment [5] (at 50.0 µM), 17.1%; in experiment [6] (setting [7]) it was -153%; in experiment [6] (setting [8]), -114%; in experiment [6] (at 50.0 µM), 3.95%.
